# Screening data from PubChem BioAssay.
# A selection: hits, their analogues and other compounds. The true share with any hit is near 3.6%.
# D1 antagonist: Antagonist of Human D 1 Dopamine Receptor: qHTS | hit rate 3.2% among 360,000 | HEK293 TREx D1 cells, calcium flux, dopamine EC80; active compounds read low | AID 504652, 2011 | activity change, negative = inhibition, % at 10 µM | D(1A) dopamine receptor (Homo sapiens), P21728; in the data active means activity change below about -30%; further: on the % scale 0 is the no-effect control and ±100 the full control effect
#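 Compound effects on dopamine-evoked calcium signalling were measured in tetracycline-induced HEK293 Trex D1 cells. Dopamine at EC80 followed a 180 s compound pre-read, and fluorescence was tracked kinetically for 180 s more.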
# TRHR agonist: qHTS for Small Molecule Agonists and Allosteric Enhancers of Human TRH Receptor: Primary Screen for Agonists; TRHR cells, calcium flux fluo-8, FDSS agonist mode; activation, % at 2 µM; hit rate 0.18% among 360,000; Thyrotropin-releasing hormone receptor (Homo sapiens), P34981; further: 0% is about no effect
# Target sequence (P34981 whole entry, looked up): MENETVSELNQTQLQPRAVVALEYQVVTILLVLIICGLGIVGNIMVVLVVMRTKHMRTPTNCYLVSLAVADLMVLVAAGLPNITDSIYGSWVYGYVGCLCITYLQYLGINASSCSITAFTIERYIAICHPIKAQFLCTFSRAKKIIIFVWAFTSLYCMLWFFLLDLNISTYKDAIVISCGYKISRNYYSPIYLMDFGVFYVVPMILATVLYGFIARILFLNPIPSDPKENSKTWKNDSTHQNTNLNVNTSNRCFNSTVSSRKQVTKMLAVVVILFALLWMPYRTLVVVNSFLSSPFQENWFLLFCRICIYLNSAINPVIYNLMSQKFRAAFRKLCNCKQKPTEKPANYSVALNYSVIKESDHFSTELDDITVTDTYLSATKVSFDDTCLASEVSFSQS
#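 TRHR-expressing cells, plated overnight in medium with 10% serum, were loaded with fluo-8 calcium dye at room temperature. After a 10 s baseline, library compound was pin-added and calcium release was recorded kinetically (ex 480/em 530) as agonist response.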
# D1 potentiator: Potentiators of Human D1 Dopamine Receptor: qHTS | HEK293 TREx D1 cells, calcium flux, dopamine EC20 potentiation | hit rate 0.036% among 360,000 | potentiation, % at 10 µM; in the data active means potentiation above about 30%; further: 0% is about no effect
# D1 ag: Allosteric Agonists of the Human D1 Dopamine Receptor: qHTS | HEK293 T-REx D1 cells, calcium flux, agonist mode | activation, % at 2 µM | hit rate 1% among 360,000 | AID 504660, 2011; further: 0% is about no effect
#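 Tetracycline-induced HEK293 TREx D1 cells, force-coupled to calcium signalling, were dye-loaded with a no-wash calcium kit. Compound was pin-added after a 10 s baseline. Fluorescence was read kinetically at 1 cycle/s for 180 s, with calcium rises flagged as agonism.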
# LDHA block: qHTS assay for inhibitors of human lactate dehydrogenase | L-lactate dehydrogenase A chain (Homo sapiens), P00338 | purified LDHA, NADH/diaphorase-resazurin fluorescence; active compounds read low | activity change, % (values are at about 110 or 230 µM) | hit rate 0.15% among 480,000; in the data active means activity change below about -30%;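 further: plate controls were DMSO wells for no effect and wells without enzyme for full effect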
#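 Enzyme activity of human lactate dehydrogenase 5 (2 nM; 0.06 mM NADH, 0.2 mM pyruvate, 5 min, RT) is measured via a resazurin/diaphorase fluorescence readout of residual NADH.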
# TRHR PAM: qHTS for Small Molecule Agonists and Allosteric Enhancers of Human TRH Receptor: Primary Screen for Enhancers. AID 493056, 2011. enhancement, % at 2 µM. TRHR cells, fluo-8 calcium fluorescence, EC20 TRH enhancement. Thyrotropin-releasing hormone receptor (Homo sapiens), P34981. hit rate 0.66% among 360,000; in the data active means enhancement above about 30%; further: 0% is about no effect
#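 Enhancer read-out: after compound pinning and an initial kinetic agonist-mode read, an EC20 of TRH (10 nM final) was injected and fluo-8 calcium signal (Ex 480/Em 530) followed at 1 s/cycle for 100 cycles in TRHR-expressing cells.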
# An asterisk follows results filed as active; nt = not tested or not shown. Unless noted, no stated cut-off is given here; in the data, active means activation above about 30%; inactive means the rest.
SMILES,D1 antagonist,TRHR agonist,D1 potentiator,D1 ag,LDHA block,TRHR PAM
CC(=O)c1cccc(NC(=O)CN2CCN(CCc3ccccc3)CC2)c1,nt,nt,nt,nt,-10,nt
CCCn1nc(C(=O)Nc2nc(-c3cc(OC)ccc3OC)cs2)c2ccccc2c1=O,nt,nt,nt,nt,-1,nt
COc1ccccc1C(=O)NCCC(=O)NCCc1ccccc1,-77*,2,-16,2,2,-21
O=C(CSc1nccn1Cc1ccc2c(c1)OCO2)Nc1nccs1,nt,nt,nt,nt,5,nt
O=C(O)CCCCCNC(=O)CCn1cnc2ccccc2c1=O,-51*,0,-13,1,2,-2
COc1ccc(C(=O)C2CCCN(Cc3c(O)cccc3OC)C2)cc1OC (stereo unspecified),-17,0,-3,2,-5,-1
COc1ccc2cc(C(C)C(=O)OC(C)C)ccc2c1 (stereo unspecified),-37*,0,0,1,-2,-3
CC(=O)c1ccc(NC(=O)COC(=O)CCC2CCCC2)cc1,nt,nt,nt,nt,-3,nt
Cc1cccc(OCCC(=O)NNC(=O)Cn2nc(C)cc2C)c1,nt,nt,nt,nt,-9,nt
CC1CN(C(=O)CSc2nnc(-c3cccs3)n2N)CC(C)O1 (stereo unspecified),-34*,0,8,2,-6,-7
CCc1ccc(NCc2cccn2-c2nnc(N3CCCCCC3)s2)cc1,-31*,0,2,0,-7,8
Cc1ccc(SCc2cc(-c3ccc(Cl)cc3)no2)cc1,-4,-1,-2,36*,-6,6
COc1cccc(N2CCN(c3ncnc4c3[nH]c3ccc(F)cc34)CC2C)c1 (stereo unspecified),-35*,0,-8,11,-4,6
COCCNC(=O)NC(=O)CN(C)Cc1cccs1,nt,nt,nt,nt,4,nt
O=C(C1CCN(CC2CC=CCC2)CC1)N(CCc1ccccc1)Cc1ccccc1 (stereo unspecified),4,1,-3,3,-14,-6
O=C(COC(=O)CCc1c[nH]c2ccccc12)Nc1ccccc1,-9,0,-8,2,-14,-2
COc1cc(OC)c(-c2nc3c[n+](CC(=O)c4ccccc4)ccc3n2C)cc1OC,7,0,-5,0,0,-2
COc1cccc(NC(=O)NC(=O)c2c(C)cc(Cl)nc2Cl)c1,-41*,1,-4,2,1,5
CC(=O)Nc1ccc(OS(=O)(=O)c2ccc(C)cc2C)cc1,-12,-1,-7,3,-1,8
O=C(c1ccc(Cl)cc1)N1CCN(c2ccnc3cc(Cl)ccc23)CC1,-55*,0,-15,2,-12,10
Cc1ccc(S(=O)(=O)N(Cc2cccc(C(F)(F)F)c2)C(=O)N2CCN(C)CC2)cc1,-7,0,-4,2,-3,3
O=C(Nc1ccc(F)c(Cl)c1)Nc1nnc([C@H]2C[C@H](O)[C@@H](CO)O2)s1,nt,nt,nt,nt,-48*,nt
CCCCCCc1cc2cc(S(=O)(=O)c3ccc(C)cc3)c(=O)oc2cc1O,-8,29,-7,27,-4,47*
COc1ccc(C=O)cc1COc1ccc2c(c1)CCC2,nt,nt,nt,nt,7,nt
C/C(=N\NC(=O)Cc1cccn1C)c1ccc2ccccc2c1,-36*,0,-8,2,-11,6
SMILES,D1 antagonist,TRHR agonist,D1 potentiator,D1 ag,LDHA block,TRHR PAM
COc1cc(OC)c(CN2CCN(c3ccc(F)cc3)CC2)cc1Br,-31*,0,-11,0,-10,4
Nc1cc2c3c(cccc3c1)C(=O)N(CCN1CCCC1)C2=O,-5,12,0,56*,5,5
CCN(CC)c1ccc(C(=O)OCc2cc(=O)oc3cc(O)ccc23)cc1,-33*,0,-11,2,2,-6
CCCCc1ccc(Nc2nnc(SCc3nnc(C)o3)s2)cc1,nt,nt,nt,nt,1,nt
CC1(C)CC(N2CCCC2)=CC(=[N+]2CCCCC2)C1,7,0,-8,2,0,1
COc1ccc(Cl)cc1NC(=O)COC(=O)CCCN1C(=O)c2ccccc2C1=O,-33*,0,-1,6,-8,2
CC(C)CCOCC(=O)Oc1ccccc1C(=O)O,-10,0,-1,3,-1,30*
CCOc1ccc2c(C)c(-c3ccc(OC)c(OC)c3)c(=O)oc2c1,nt,nt,nt,nt,7,nt
CCOC(=O)c1noc2nc(C)n(CC(=O)NC(C)CC)c(=O)c12 (stereo unspecified),-4,0,1,1,1,34*
CCc1ccc(-n2c(=O)c3cccnc3n2CC(=O)NCc2ccc(C)cc2)cc1,14,0,-5,6,1,-4
CCCCn1c(=O)[nH]c(=O)c2c1nc(CCC(=O)NCc1cccc(OC)c1)n2CC(C)C,nt,nt,nt,nt,1,nt
CCOC(=O)C1C(=O)NC(N2CCN(Cc3ccccc3)CC2)=NC1c1ccccc1 (stereo unspecified),4,0,-2,2,-14,-9
CCc1ccc2c(CN(C)Cc3nc4ccccc4c(=O)[nH]3)cc(=O)oc2c1,nt,nt,nt,nt,19,nt
O=C(Nc1cccc(Cl)c1)c1cc(N=Nc2ccc([N+](=O)[O-])cc2Cl)ccc1O,-54*,1,-9,21,-46*,-3
Cc1ccc(C(C)C)c(Oc2ccc(C(=O)O)cc2)c1,nt,nt,nt,nt,0,nt
COCCCNCCCCOc1ccc(OCc2ccccc2)cc1,-18,2,-4,35*,-18,1
O=C(CSc1c2c(nc3ccccc13)CCC2)Nc1ccc(F)cc1F,-36*,-1,-2,-1,6,-8
Cc1ccc2c(c1)c1c(c(=O)n(-c3cccc(Cl)c3)c(=O)n1CC(=O)c1ccc(Cl)cc1)n2C,-1,-1,0,7,4,5
CN1CCN(C2=CC3=CC(=C(C#N)C#N)CCC3CC2)CC1 (stereo unspecified),13,315*,37*,723*,-6,17
COc1ccc(-c2noc(COc3ccc(C)c(C)c3)n2)cc1OC,-45*,1,-5,9,1,-8
Nc1nonc1-n1nnc(C(=O)N/N=C/c2ccncc2)c1CSc1ccc(Cl)cc1,-28,0,-6,5,-3,-7
COc1cc(CN2CCCC(C(=O)Nc3cccc(-n4cccn4)c3)C2)ccc1F (stereo unspecified),4,0,-11,13,-2,1
COc1c(Br)c(CC2CC(c3ccc(F)cc3)=NO2)c(OC)c2c1OCO2 (stereo unspecified),nt,nt,nt,nt,-7,nt
CCOC(=O)NNC(=S)NCC1CCCO1 (stereo unspecified),nt,nt,nt,nt,3,nt
Cc1ccc(OCC(=O)N(Cc2ccco2)Cc2ccco2)cc1,-15,-1,-2,2,-6,2
